# Screening data from PubChem.
# PLAP activator: activates human placental alkaline phosphatase | P05187 | purified PLAP enzyme, luminescent substrate read-out; active compounds read high | activation fold at 20 µM | 1.2% of 96,000 active | AID 696; in the data active means activation fold above about 2
# CYP2C19 inhib: human CYP2C19 inhibition; P33261; CYP2C19 Supersomes, luciferin-H EGE luminescence, 30 min; inhibition, % at 5 µM; 21% of 96,000 active;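 active means CYP2C19 inhibition above a set limit at 5 µM in the primary screen, cut at about 50% in these data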;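 further: plate controls were negative control wells for no effect and 2.5 mM tranylcypromine positive control for full effect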
# Target sequence (P33261 whole entry, looked up): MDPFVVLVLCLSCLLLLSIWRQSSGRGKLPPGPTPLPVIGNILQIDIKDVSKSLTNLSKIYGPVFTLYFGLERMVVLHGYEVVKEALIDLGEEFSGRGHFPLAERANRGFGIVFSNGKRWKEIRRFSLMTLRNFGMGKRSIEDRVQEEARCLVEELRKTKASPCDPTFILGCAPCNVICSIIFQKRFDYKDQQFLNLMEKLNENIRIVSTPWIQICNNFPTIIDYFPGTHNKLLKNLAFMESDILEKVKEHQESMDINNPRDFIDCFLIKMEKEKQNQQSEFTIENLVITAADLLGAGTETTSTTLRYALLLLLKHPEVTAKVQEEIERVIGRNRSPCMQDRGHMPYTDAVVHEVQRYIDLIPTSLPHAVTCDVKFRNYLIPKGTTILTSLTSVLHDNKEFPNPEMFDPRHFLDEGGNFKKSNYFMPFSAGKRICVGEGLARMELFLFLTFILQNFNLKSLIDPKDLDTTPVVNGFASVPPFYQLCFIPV
# CYP2C9 inh: inhibitors of human CYP2C9 | AID 777 | 20% of 96,000 active | inhibition, % at 5 µM | CYP2C9 Supersomes, luciferin-H conversion, luminescence;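 active means blocking of liver enzyme CYP2C9 beyond about 50% at 5 µM, limit read from the data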
# CYP2C9 activ: activators of human CYP2C9 | P11712 | recombinant CYP2C9, luciferin-H conversion, luminescence; active compounds read high; factor 1 = untreated enzyme, 0 = blocked | activation factor at 5 µM | 1.4% of 96,000 active | AID 1024;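 active means activation factor of 2 or more for CYP2C9 at a 5 µM dose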;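 further: 0 = sulfaphenazole-blocked wells and 1 = vehicle-only wells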
# CYP2C19 act: increases human CYP2C19 enzyme activity; activation factor at 5 µM; P33261; recombinant CYP2C19, luciferin-H EGE luminescence; active compounds read high; 0 = fully inhibited enzyme, 1 = untreated enzyme; 96,000 tested, under 10 active;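 active means activation factor of at least 2 at 5 µM in the primary screen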;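 further: 0 = wells with 2.5 mM tranylcypromine and 1 = vehicle-only wells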
# Starred values were filed as active, the others as inactive. Most compounds without a hit are left out; they make up all but 31% or so of the library.
SMILES,PLAP activator,CYP2C19 inhib,CYP2C9 inh,CYP2C9 activ,CYP2C19 act
CCOC(=O)c1c(C)n(C)c2ccc(OCCN(C)C)cc12,1.8,4,18,0.8,1
CCCCNS(=O)(=O)C1CCS(=O)(=O)C1 (stereo unspecified),0.9,-6,7,0.9,1.1
Cc1cccnc1Nc1nc(-c2ccc(O)cc2)cs1,1.3,88*,63*,0.4,0.1
COc1cc(OC)cc(C(=O)Nn2c(C)nc3ccccc3c2=O)c1,0.8,36,53*,0.5,0.6
COc1nc(OCCNC(=O)Nc2ccccc2)nc(N(C)C)n1,1.3,71*,46,0.5,0.3
COc1ccc(OC)c(CN2CCN(C(=O)c3cccs3)CC2)c1,1.5,91*,70*,0.3,0.1
Cc1ccc(S(=O)(=O)N(CC(=O)N2CCOCC2)C2CCCCC2)cc1,1.6,-1,9,0.9,1
CC(C)Sc1nnc([C@H](C)NC(=O)OC(C)(C)C)o1,0.9,57*,24,0.8,0.4
CC1(C)Cc2c(c(-c3ccccc3Cl)[nH]c(=O)c2C#N)CO1,1.2,92*,4,1,0.1
Cc1cc(C(=O)CN2C(=O)CCC2=O)c(C)n1Cc1ccccc1,1.3,62*,37,0.6,0.4
CCOC(=O)c1ccoc1CSCc1ccc(C(=O)OC)o1,1.1,30,72*,0.3,0.7
O=C(CSc1c[nH]c2ccccc12)N1CCCc2ccccc21,1.3,50,44,0.6,0.5
COc1ccc(CCN(Cc2cc3cc(C)c(C)cc3nc2Cl)C(=O)C2CC2)cc1,1,26,23,0.8,0.7
CCCC1(C)SC(NC(C)=O)=NN1C(C)=O (stereo unspecified),1,-4,-18,1.2,1
O=C(Nc1nnc(C(F)(F)F)s1)c1ccc(N2C(=O)C3C4C=CC(C4)C3C2=O)cc1 (stereo unspecified),1,-9,30,0.7,1.1
COc1cccc(N2CCN(C(=O)C3C4C=CC5(CN(Cc6ccccc6Cl)C(=O)C35)O4)CC2)c1 (stereo unspecified),1.6,22,62*,0.4,0.8
O=C(Nc1ccc(NC(=O)c2sc3ccccc3c2Cl)cc1Cl)c1ccco1,1,22,-9,1.1,0.8
COC(=O)C1=C(C)NC(=O)C1(NS(=O)(=O)c1ccc(NC(C)=O)cc1)C(F)(F)F (stereo unspecified),0.9,38,8,0.9,0.6
Oc1ccccc1CNn1cnnc1,0.9,-12,-12,1.1,1.1
COc1ccc2nc(COC(=O)c3ccco3)c(C(C)=O)[n+]([O-])c2c1,1,12,24,0.8,0.9
Cc1ccc2c(c1)CC1(CN2C)C(=O)OC(C)(C)OC1=O,0.8,9,-21,1.2,0.9
COc1cc(C2CC(=O)N(CC(=O)NCc3ccco3)c3ccccc3S2)cc(OC)c1OC (stereo unspecified),1.5,65*,71*,0.3,0.4
CCOc1ccc2[nH]c(=O)c(C(c3nnnn3Cc3ccco3)N3CCCC(C)C3)cc2c1 (stereo unspecified),1.7,96*,79*,0.2,0
CCC(=O)NC(=S)Nc1ccc(S(=O)(=O)NC(C)C)cc1,0.9,11,15,0.8,0.9
CCCn1c(=O)c(C(=O)NCc2ccc(OC)c(OC)c2)c(O)c2ccccc21,1.8,39,87*,0.1,0.6
SMILES,PLAP activator,CYP2C19 inhib,CYP2C9 inh,CYP2C9 activ,CYP2C19 act
CSC1=NCCN1C(=O)c1ccc2c(c1)OCO2,1,10,5,0.9,0.9
Cc1ccc(CCNC(=O)CS(=O)Cc2nc(-c3cccc(C)c3)oc2C)cc1 (stereo unspecified),1.6,64*,70*,0.3,0.4
CCc1nc2ccc(F)cc2c(C(=O)NC2CCCCC2C)c1C (stereo unspecified),1.4,37,77*,0.2,0.6
COc1ccc(CNC(=O)C2COc3ccccc3O2)c(OC)c1 (stereo unspecified),0.9,78*,5,0.9,0.2
O=C(CN1C(=O)NC2(CCCCCCC2)C1=O)NCc1ccc2c(c1)OCO2,0.8,5,23,0.8,1
COc1ccc(S(=O)(=O)Nc2ccc(C(F)(F)F)cc2)cc1OC,1.1,99*,62*,0.4,0
COc1ccc(NC(=O)CSc2nnc(-c3ccccc3)n2Cc2ccco2)cc1OC,1.2,16,28,0.7,0.8
CCOc1cc(C2C(C(=O)OC)=C(C)N=C3SCCC(=O)N32)ccc1OC(C)=O (stereo unspecified),1.4,35,30,0.7,0.6
CCn1c(Cc2ccccc2)nnc1SCC(=O)Nc1ccc2c(c1)OCO2,1.3,62*,50,0.5,0.4
CC(C)(C)SCCNS(=O)(=O)c1ccccc1,0.9,-3,9,0.9,1
